# The sample as a whole holds a higher share of the strongest signals than the screen did.
# B1: CLECSF8 (Mus musculus), Q9Z2H6 (protein)
# chain: HYFLRWTRGSVVKLSDYHTRVTCIREEPQPGATGGTWTCCPVSWRAFQSNCYFPLNDNQTWHESERNCSGMSSHLVTINTEAEQNFVTQLLDKRFSYFLGLADENVEGQWQWVDKTPFNPHTVFWEKGESNDFMEEDCVVLVHVHEKWVWNDFPCHFEVRRICKLPGITFNWKPSK
# Experiments:
# Test in all cases: glycan array binding signal (z-score within array); higher = stronger binding
# Details in all cases: glycan notation: IUPAC condensed, linker removed
# [1] = biological target: Fuc(a1-2)[Gal(a1-3)]Gal(b1-4)GlcNAc(b1-3)Gal(b1-4)Glc
# How it was run: (§1)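 Negative Z-scores can be read as non-binding. The Z-score is calculated within each array and then averaged across arrays of one protein sequence at different concentrations or buffers and across linkers. Arrays, 3228 in all, were curated from the Consortium for Functional Glycomics database and kept only where the protein sequence was available.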
# [2] = biological target: Fuc(a1-3)[Gal(b1-4)]GlcNAc(b1-3)Gal(b1-4)Glc
# How it was run: as §1
# Gal(b1-4)Glc = biological target: Gal(b1-4)Glc
# How it was run: as §1
# [3] = biological target: Gal(b1-4)GlcNAc(b1-2)Man(a1-3)[Gal(b1-4)GlcNAc(b1-2)Man(a1-6)]Man(b1-4)GlcNAc(b1-4)[Fuc(a1-6)]GlcNAc
# How it was run: as §1
# [4] = biological target: Gal(b1-4)GlcNAc(b1-2)Man(a1-3)[Gal(b1-4)GlcNAc(b1-2)Man(a1-6)][GlcNAc(b1-4)]Man(b1-4)GlcNAc(b1-4)[Fuc(a1-6)]GlcNAc
# How it was run: as §1
# Glc(a1-4)Glc = biological target: Glc(a1-4)Glc
# How it was run: as §1
# [5] = biological target: Glc(a1-6)Glc(a1-4)Glc(a1-4)Glc
# How it was run: as §1
# [6] = biological target: Glc(a1-6)Glc(a1-6)Glc(a1-6)Glc(a1-6)Glc(a1-6)Glc(a1-6)Glc(a1-6)Glc
# How it was run: as §1
# [7] = biological target: GlcA(b1-3)Gal(b1-4)GlcNAc(b1-3)Gal(b1-4)Glc
# How it was run: as §1
# [8] = biological target: GlcNAc(a1-4)Gal(b1-3)[Fuc(a1-2)]Gal
# How it was run: as §1
# [9] = biological target: GlcNAc(b1-2)[GlcNAc(b1-4)]Man(a1-3)[GlcNAc(b1-2)[GlcNAc(b1-4)][GlcNAc(b1-6)]Man(a1-6)][GlcNAc(b1-4)]Man(b1-4)GlcNAc(b1-4)GlcNAc
# How it was run: as §1
# [10] = biological target: GlcNAc(b1-4)GlcNAc(b1-4)GlcNAc
# How it was run: as §1
# [11] = biological target: HexA(a1-3)GalNAc4S(b1-4)IdoA(a1-3)GalNAc4S(b1-4)IdoA(a1-3)GalNAc4S(b1-4)IdoA(a1-3)GalNAc4S(b1-4)IdoA(a1-3)GalNAc4S(b1-4)IdoA(a1-3)GalNAc4S(b1-4)IdoA(a1-3)GalNAc4S
# How it was run: as §1
# [12] = biological target: Man(a1-2)Man(a1-3)[Man(a1-2)Man(a1-6)[Man(a1-3)]Man(a1-6)]Man(b1-4)GlcNAc(b1-4)GlcNAc
# How it was run: as §1
# [13] = biological target: Man(a1-2)Man(a1-3)[Man(a1-3)[Man(a1-6)]Man(a1-6)]Man(b1-4)GlcNAc(b1-4)GlcNAc
# How it was run: as §1
# [14] = biological target: Man(a1-3)[Man(a1-6)]Man(a1-6)[Man(a1-3)]Man
# How it was run: as §1
# [15] = biological target: Neu4Ac5Ac(a2-3)Gal(b1-4)Glc
# How it was run: as §1
# [16] = biological target: Neu5Ac(a2-3)Gal(b1-4)[Fuc(a1-3)]GlcNAc6S(b1-3)Gal(b1-4)Glc
# How it was run: as §1
# [17] = biological target: Neu5Ac(a2-6)Gal(b1-3)GlcNAc(b1-3)[Fuc(a1-3)[Gal(b1-4)]GlcNAc(b1-6)]Gal(b1-4)Glc
# How it was run: as §1
# Neu5Ac(a2-6)Gal(b1-4)Glc = biological target: Neu5Ac(a2-6)Gal(b1-4)Glc
# How it was run: as §1
# [18] = biological target: Neu5Ac(a2-8)Neu5Ac(a2-3)Gal(b1-3)GalNAc(b1-4)[Neu5Ac(a2-3)]Gal(b1-4)Glc
# How it was run: as §1
# [19] = biological target: Neu5Ac(a2-8)Neu5Ac(a2-8)Neu5Ac(a2-8)Neu5Ac(a2-8)Neu5Ac
# How it was run: as §1
# [20] = biological target: Xyl(a1-6)Glc(b1-4)[Xyl(a1-6)]Glc(b1-4)[Xyl(a1-6)]Glc(b1-4)Glc
# How it was run: as §1
binder,measurement,setting,value
B1,glycan array binding signal (z-score),[1],-0.424
same,glycan array binding signal (z-score),[2],-0.424
same,glycan array binding signal (z-score),Gal(b1-4)Glc,-0.424
same,glycan array binding signal (z-score),[3],-0.424
same,glycan array binding signal (z-score),[4],-0.424
same,glycan array binding signal (z-score),Glc(a1-4)Glc,0.06
same,glycan array binding signal (z-score),[5],3.29
same,glycan array binding signal (z-score),[6],1.5
same,glycan array binding signal (z-score),[7],3.5
same,glycan array binding signal (z-score),[8],-0.424
same,glycan array binding signal (z-score),[9],-0.424
same,glycan array binding signal (z-score),[10],1.74
same,glycan array binding signal (z-score),[11],0.136
same,glycan array binding signal (z-score),[12],-0.424
same,glycan array binding signal (z-score),[13],-0.424
same,glycan array binding signal (z-score),[14],4.16
same,glycan array binding signal (z-score),[15],0.312
same,glycan array binding signal (z-score),[16],-0.424
same,glycan array binding signal (z-score),[17],-0.424
same,glycan array binding signal (z-score),Neu5Ac(a2-6)Gal(b1-4)Glc,-0.424
same,glycan array binding signal (z-score),[18],9.51
same,glycan array binding signal (z-score),[19],1.77
same,glycan array binding signal (z-score),[20],3.32

# Source: the supplement of paper PMC8728848
